An excerpt weighted towards active compounds, which were near 21% of everything screened.
Shiga inhibitor – blocks Shiga toxin action in Vero cells; Vero cells, Shiga toxin protein synthesis inhibition reporter; inhibition, % at 38.7 µM; 9.2% of 290,000 active; in the data active means inhibition mostly above about 28%, no sharp cut-off; inactive means mostly below about 43%; further: 0% is about no effect
Giardia FBPA inh – inhibitors of Giardia lamblia fructose-1,6-bisphosphate aldolase; purified Giardia FBPA; Potency, µM (titrated, usually from 59.6 µM), inactives show at the top dose activity, negative = inhibition, most hits filed as inhibitors; 0.71% of 290,000 active; further: potency means the concentration at half of the fitted maximal effect; on the % scale 0 is the no-effect control and ±100 the full control effect; nearly all actives have a fitted effect of over 55% in size
Target sequence (A8B2U2 whole entry, looked up): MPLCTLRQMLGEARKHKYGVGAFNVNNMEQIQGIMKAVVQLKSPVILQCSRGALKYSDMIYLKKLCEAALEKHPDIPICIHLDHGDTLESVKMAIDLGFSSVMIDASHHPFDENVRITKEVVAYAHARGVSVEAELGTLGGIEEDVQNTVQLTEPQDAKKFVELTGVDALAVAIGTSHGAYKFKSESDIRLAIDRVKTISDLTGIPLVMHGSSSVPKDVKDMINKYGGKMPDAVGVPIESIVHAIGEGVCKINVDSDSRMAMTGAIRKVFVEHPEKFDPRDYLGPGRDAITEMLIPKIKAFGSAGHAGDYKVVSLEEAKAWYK
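Giardia FBPA (40 nM reagent) was preincubated 10 min at RT with compound (up to 57.5 uM final), then substrate plus GAPDH/TPI/NAD/arsenate coupling system with diaphorase/resazurin was added; resorufin fluorescence (525/598 nm) was read after 20 min.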
Pf growth 96h – inhibits malaria parasite growth, 96 h; P. falciparum luciferase reporter growth, 96 h; Potency, µM (titrated, usually from 28.7 µM), for the others: at the top dose activity change, negative = inhibition, most hits filed as inhibitors; 6.9% of 320,000 active; AID 504834; further: potency means the concentration at half of the fitted maximal effect; on the % scale 0 is the no-effect control and ±100 the full control effect
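Erythrocytes infected with luciferase-expressing P. falciparum were dispensed at 2% hematocrit and 0.05% parasitemia (final), then incubated with compounds 96 hours at 37 C in 5% CO2. Luminescence after detection reagent addition reported growth.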
Cycloheximide cs – counter-screen hit for Shiga toxin inhibitors, cycloheximide; cell reporter, cycloheximide protein synthesis inhibition counterscreen; max response, %; 12% of 300,000 active; AID 2314; in the data active means max response mostly above about 13%, no sharp cut-off; inactive means mostly below about 14%; further: read at 38.3 µM for the half of the compounds with a filed dose; 0% is about no effect
NS1 function inh – influenza NS1 inhibition; Potency, µM (series often up to 46.1 µM), for the others: at the top dose activity, positive = more growth; 0.4% of 270,000 active; AID 2326; calls by dose curve; further: potency means the concentration at half of the fitted maximal effect; actives are rising curves; nearly all actives have a fitted effect of over 50% in size
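S. cerevisiae expressing influenza A NS1, grown in glucose, washed, then diluted 1:100 into pH 6.0 -URA galactose medium with 23 nl compound. Growth recovery read as OD600; NS1-free strain serves as control.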
Pf growth 48h – P. falciparum growth inhibition at 48 hours (one generation); P. falciparum luciferase growth in erythrocytes, 48 h; Potency, µM (doses to about 28.7 µM), for inactives: at the highest dose activity change, negative = inhibition, hits mostly inhibitors; 5.9% of 310,000 active; AID 504832; further: potency means the concentration at half of the fitted maximal effect; on the % scale 0 is the no-effect control and ±100 the full control effect
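Read-out is firefly luciferase luminescence from an integrated reporter in P. falciparum, so falling signal marks reduced parasite growth. Infected erythrocytes were at 2% hematocrit and 0.1% parasitemia (final) in Albumax-supplemented RPMI 1640.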
Starred values were filed as active, the others as inactive; ? = inconclusive; . = no result shown; [ ] = another dose, or the depositor's remark. Unless noted, the call rests on the fitted dose curve; in most records, active means well fitted curve in the direction sought with a large enough effect; inconclusive means small, poorly fitted or top-dose-only effect, or another doubt; inactive means no such curve, though single readings can be large; an effect the other way counts as inactive or inconclusive.

SMILES	Shiga inhibitor	Giardia FBPA inh	Pf growth 96h	Cycloheximide cs	NS1 function inh	Pf growth 48h
COc1ccccc1NC(=S)NCc1cccnc1	-6	4%	?	-2	7%	11%
O=C1c2oc3ccccc3c(=O)c2C(c2cccs2)N1CCCN1CCOCC1 (stereo unspecified)	-2	-12%	?	11	-5%	-8%
CC(=O)Nc1ccc(S(=O)(=O)N2CCN(C(=O)c3ncoc3-c3ccccc3)CC2)cc1	-5	0%	0%	-2	18%	10%
Cc1cc2nc(-c3ccc(=O)[nH]c3)n(Cc3ccccc3)c2cc1C	25	-2%	?	5	-3%	?
O=C(Nc1ccccc1N1CCN(C(=O)c2ccccc2)CC1)c1ccc(Br)o1	-19	.	9.3µM*	-3	-66%	0%
C[C@]12CCC3C(CCC4=C(Cl)C(=O)CC[C@@]43C)C1CCC2O (stereo partly specified)	.	.	11µM*	.	.	?
CCc1ccc(-n2c(SCC(=O)Nc3cccc(S(=O)(=O)NC4=NCCCCC4)c3)nc3ccccc3c2=O)cc1	-21	6%	?	-2	?	?
COc1ccc(CCN(C(=O)C(F)(F)F)C(C(=O)NC2CCCCC2)c2cccs2)cc1 (stereo unspecified)	-6	0%	?	-2	-1%	9.3µM*
COc1ccc(N/C=C\C(=O)c2ccc(C)cc2)cc1OC	85*	-2%	?	46*	-5%	38%
COc1ccccc1Nc1nnc(SCC(=O)N2CCCC2=O)s1	33	1%	.	16	-2%	-6%
CCOc1cc(/C=N/NC(=O)c2ccc(CN3CCOCC3)cc2)ccc1OC	-10	0%	23%	2	2%	-3%
Cc1[nH][nH]c(=O)c1C(c1ccc(-c2cccc(C(=O)O)c2)o1)c1c(C)[nH][nH]c1=O	74*	20µM*	0%	58*	9%	14%
CCOC(=O)c1ccc(Nc2cc(C)nc(N3CCOCC3)n2)cc1	-22	-1%	?	-7	-61%	?
O=[N+]([O-])c1ccccc1	.	.	-6%	.	.	-7%
COc1ccc(NC(=O)c2ccc(CN3CCN(c4ccccc4)CC3)cc2)cc1	3	-5%	?	4	-15%	?
O=C1C[C@@H](O)[C@@H](O)[C@H]2[C@@H]3C(=O)N(C4CCCCC4)C(=O)[C@@H]3CC[C@H]12	.	-3%[12.9 µM]	.	.	.	.
COCCOc1ccc(C(F)(F)F)cc1NC(=O)COC(=O)Cc1c[nH]c2ccccc12	.	.	-27%	.	.	?
Cc1cc(C2=NNC(=Nc3ccc(S(=O)(=O)N4CCOCC4)cc3)SC2)c(C)n1C	-9	?	-18%	-2	?	1%
CCOC(=O)C1=C(COC(=O)/C=C/c2ccccc2F)NC(=O)NC1C (stereo unspecified)	.	.	26%	.	.	-20%
COc1cc(NC2c3ccccc3C(=O)N2c2cc(C)ccn2)cc(OC)c1OC (stereo unspecified)	58*	?	?	23*	12%	.
Cc1ccc(S(=O)(=O)n2nccc2-c2c(-c3ccc(Cl)cc3)noc2C)cc1	-3	5%	0.37µM*	-1	2%	0.66µM*
COc1ccc(C2=NO[C@@H]3C(=O)N(c4ccc5c(c4)OCCO5)C(=O)[C@H]23)cc1OC	48*	-30%	19%	38*	?	58%
O=C(N/N=C/c1cccc(Br)c1)c1ccc(Br)cc1	33	-5%	37%	22*	.	-4%
CSCCC(NC(=O)COc1ccccc1)C(=O)NCCOc1ccc(C)cc1 (stereo unspecified)	-10	.	?	-2	-13%	-9%
COc1cc(/C=N/NC(=O)c2ccccc2)ccc1O	60*	-2%	31%	26*	1%	71%
SMILES	Shiga inhibitor	Giardia FBPA inh	Pf growth 96h	Cycloheximide cs	NS1 function inh	Pf growth 48h
CCCCCNC(=O)c1ccc2c(=O)n(CC3CCCO3)c(=O)[nH]c2c1 (stereo unspecified)	-2	6%	9%	-1	2%	1.3µM*
O=C(O)CCn1c(CO)nc2ccccc21	2	-8%	61%	-4	-3%	8%
CCCC(=O)OC(C(=O)Nc1cc(C(F)(F)F)ccc1Cl)c1ccccc1 (stereo unspecified)	-3	-6%	13µM*	-4	1%	13µM*
O=C(N/N=C/c1ccc([N+](=O)[O-])s1)c1ccncc1	5	-10%	1.5µM*	9	-22%	4.7µM*
COc1ccc(CNC(=O)CCC(=O)c2ccccc2)cc1	.	.	-28%	.	.	15µM*
Cc1ccc(C(C)(C)C)cc1S(=O)(=O)N1CCC(C(=O)N2CCN(c3ccc(O)cc3)CC2)CC1	.	.	10µM*	.	.	3.7µM*
CC(C)(C)CN1CCN(CCCc2ccccc2)C(CCO)C1 (stereo unspecified)	.	4%	?	-2	-7%	?
Brc1ccc(-c2ccc(CNCc3ccccn3)o2)cc1	55	25%	?	26*	-2%	-32%
CC(C)(C)c1nc2c(C#N)c(-c3ccc(Cl)cc3)ccn2n1	57	?	?	25*	-49%	.
Cn1c(SCc2cccc(Br)c2)nnc1-c1ccccn1	50*	-5%	-12%	22*	-40%	-4%
CCOc1ccc(NC(=O)c2ccccc2OC)cc1	68	-7%	.	40*	-14%	77%
CN1CCN(S(=O)(=O)c2ccc(Sc3nnc(-c4cccs4)n3-c3ccccc3)nc2)CC1	20	9%	?	-4	-10%	7.4µM*
Cc1ccccc1CSc1nnc([C@@H]2CCCN2)o1	44	-11%	-5%	30	6%	-17%
O=c1[nH][nH]cc1C=Nc1cc(Cl)ccc1O	-18	11%	6.6µM*	8	-3%	?
CC(C)(C)OC(=O)NC(Cc1ccccc1)C(=O)NC1COC2CC(n3cc(F)c(=O)[nH]c3=O)OC12 (stereo unspecified)	54	3%	.	-1	.	.
O=C(CSc1nccn1-c1ccccc1)c1ccc(Br)cc1	39*	0%	30%	16*	13%	-2%
Nc1ncnc2c1ncn2[C@@H]1O[C@H](C(=O)N2CCN(CC(=O)Nc3cccc4c3CNC4=O)CC2)[C@@H](O)[C@H]1O	-3	-21%	.	-7	.	.
CC(Sc1nc2ccccc2o1)C(=O)O (stereo unspecified)	79*	3%	-5%	37*	-4%	170%
COc1ccc(CCNC(=O)c2cc3c(cc2Cl)N2CCCCCC2=NS3(=O)=O)cc1	.	.	-17%	.	.	?
CCOC(=O)N1CCN(S(=O)(=O)c2ccc(F)cc2)CC1	19	10%	-7%	1	-5%	27%
COCC1CCN(C(=O)c2cc(COc3cncc(Cl)c3)on2)C1 (stereo unspecified)	-3	0%	?	-3	15%	14%
COc1ccccc1-c1nnc(SCC(=O)OC(C)C)o1	35*	10%	.	17	-17%	-2%
COc1ccccc1Nc1nnc(SCC2CCCCO2)s1 (stereo unspecified)	51	-18%	-60%	26*	.	195%
O=C(Nc1ncccn1)c1cccc(F)c1	21*	9%	?	11*	8%	50%

Screening results as filed in PubChem BioAssay.
